This is an account of results in PubChem BioAssay (NCI).

Test systems include NCI-H23 lung; NCI-H226 lung; NCI-H322M lung; HOP-62 NSCLC; NCI-H460 lung; NCI-H522 lung; A549/ATCC NSCLC; 786-0 renal; COLO 205 colon; DU-145 prostate; K-562 leukemia; MALME-3M melanoma; MDA-MB-231 breast; RXF 393 renal; SF-268 CNS; SF-295 CNS; SF-539 CNS; UACC-257 melanoma; M14 melanoma; HCT-15 colon.
Assay in all cases: NCI-60 one-dose screen, 48 h (100 = growth as untreated, 0 = no growth, -100 = all killed)
Holding throughout (conditions): 10 µM

Structures are written as SMILES. Compounds without any hit were thinned out: in the full panel of roughly 83,000, 20% have a hit.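 Results are percent growth after 48 hours of single-concentration exposure. 100 means growth as in untreated cells, lower positive values show inhibition; negative values down to -100 show cell death.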 A number with no mark means an inactive call. The source made the active and inactive calls. How the source made its calls: active means growth percent below 10; inactive means the rest.

Regarding `O=C(Nc1cccc(-n2cc(-c3ccncc3)c(-c3ccc(O)c(Cl)c3)n2)c1)c1cccc(C(F)(F)F)c1`, the growth in the test on NCI-H23 lung is 41.9%; in the test on NCI-H226 lung, 68%; with NCI-H322M lung, 47%; with HOP-62 NSCLC, 47.2%; with NCI-H460 lung, 17.2%; with NCI-H522 lung, 28.2%. Moreover, the growth with A549/ATCC NSCLC is 16.1%; in the test with 786-0 renal, 21.4%; with COLO 205 colon, 98.8%; with DU-145 prostate, 51.1%; in the test on K-562 leukemia, 19.3%; in the test with MALME-3M melanoma it was 24.6%. Besides, the growth with MDA-MB-231 breast was -58.9% (active); with RXF 393 renal, -12.4% (active); in the test with SF-268 CNS, 51.7%; in the test on SF-295 CNS, 7.62% (active); in the test with SF-539 CNS, 27.4%; in the test with UACC-257 melanoma it was 33.3%. The growth with M14 melanoma was 28.4%; in the test on HCT-15 colon it was 23.8%.

For the compound `Cc1ccc(C)c(C(O)(c2cc(C)ccc2C)C2(O)CCCCC2)c1`, the growth in the test with NCI-H23 lung was 88.5%; in the test with NCI-H226 lung it was 82.7%; with NCI-H322M lung it was 104%; in the test on HOP-62 NSCLC it was 112%; with NCI-H460 lung it was 95.7%; in the test with NCI-H522 lung, 61.4%. The growth in the test on A549/ATCC NSCLC was 92.9%; in the test on 786-0 renal it was 90.6%; with COLO 205 colon it was 96.7%; with DU-145 prostate, 104%; in the test on K-562 leukemia, 87.3%; in the test with MALME-3M melanoma, 91.7%. Besides, the growth in the test with MDA-MB-231 breast was 96.9%; with RXF 393 renal it was 91%; with SF-268 CNS, 94.2%; with SF-295 CNS, 95.9%; in the test with SF-539 CNS, 94.6%; with UACC-257 melanoma, 102%. The growth in the test with M14 melanoma was 98.6%; in the test on HCT-15 colon it was 94.5%.

Consider `COc1ccc(-c2cc(/C=C/C(=O)c3cc(OC)c(OC)c(OC)c3)[nH]n2)cc1OC`, for which the growth with NCI-H23 lung is 47.2%; with NCI-H226 lung, 63%; in the test with NCI-H322M lung it was 1.57% (active); in the test on HOP-62 NSCLC, -27% (active); with NCI-H460 lung, -45.7% (active); with NCI-H522 lung it was -69.8% (active). For the same compound, the growth was 20.8% with A549/ATCC NSCLC; -57.9% (active) in the test on 786-0 renal; -42.5% (active) with COLO 205 colon; 0.588% (active) in the test on DU-145 prostate; 5.1% (active) in the test with K-562 leukemia; -17.5% (active) in the test with MALME-3M melanoma. Moreover, the growth with MDA-MB-231 breast was -25.3% (active); with RXF 393 renal it was -16.9% (active); with SF-268 CNS it was -45.7% (active); in the test with SF-295 CNS, 29.1%; with SF-539 CNS it was -51.4% (active); in the test on UACC-257 melanoma it was 69.6%. Besides, the growth in the test with M14 melanoma is 53.2%; in the test on HCT-15 colon, -15.5% (active).

With `Nc1nc(N)c(NC(=O)CNc2ccc(C(=O)O)cc2)c(N)n1`, the growth was 112% with NCI-H23 lung; 98% in the test with NCI-H226 lung; 106% in the test on NCI-H322M lung; 107% in the test on HOP-62 NSCLC; 110% in the test with NCI-H460 lung; 92% with NCI-H522 lung. The growth with A549/ATCC NSCLC was 102%; in the test on 786-0 renal, 107%; in the test on COLO 205 colon, 110%; with DU-145 prostate it was 121%; in the test on K-562 leukemia it was 106%; in the test with MALME-3M melanoma, 112%. The growth with MDA-MB-231 breast is 106%; with RXF 393 renal it was 96.4%; in the test on SF-268 CNS, 119%; in the test on SF-295 CNS, 99.2%; in the test on SF-539 CNS, 101%; with UACC-257 melanoma it was 103%. The figures for the growth with M14 melanoma and in the test on HCT-15 colon were 111% and 112%, respectively.

`C#Cc1ccc(-n2c(/C=C/c3ccc(C(F)(F)F)cc3)nc3ncccc3c2=O)cc1`: the growth in the test with NCI-H23 lung is 78.4%; with NCI-H226 lung, -42.7% (active); with NCI-H322M lung, 33.7%; in the test on HOP-62 NSCLC it was 37.6%; in the test on NCI-H460 lung, 72.1%; with NCI-H522 lung, 4.27% (active). Besides, the growth is 23.6% in the test on A549/ATCC NSCLC; 53% with 786-0 renal; 18.6% in the test with COLO 205 colon; 46.2% in the test on DU-145 prostate; 4.03% (active) in the test on K-562 leukemia; 39.1% with MALME-3M melanoma. Besides, the growth with MDA-MB-231 breast is 56.9%; in the test with RXF 393 renal, -10.4% (active); with SF-268 CNS, 31.4%; in the test with SF-295 CNS, 32.6%; with SF-539 CNS, 45.2%; with UACC-257 melanoma, 29%. Besides, the figures for the growth with M14 melanoma and in the test on HCT-15 colon were 10.7% and 22.3%, respectively.

Regarding `CC(=O)CSC(C)=O`, the growth in the test on NCI-H23 lung was 108%; with NCI-H226 lung it was 99%; with NCI-H322M lung, 104%; in the test with HOP-62 NSCLC, 101%; in the test on NCI-H460 lung, 103%; with NCI-H522 lung, 105%. The growth with A549/ATCC NSCLC is 99.6%; in the test with 786-0 renal it was 102%; in the test on COLO 205 colon, 119%; with DU-145 prostate, 117%; with K-562 leukemia, 106%; with MALME-3M melanoma it was 89.6%. Also, the growth in the test on MDA-MB-231 breast is 99.7%; in the test on RXF 393 renal, 109%; in the test with SF-268 CNS, 105%; in the test with SF-295 CNS, 91.8%; with SF-539 CNS, 95.2%; in the test on UACC-257 melanoma, 100%. The growth in the test on M14 melanoma and in the test on HCT-15 colon was 103% each time.

On to `CCOC(=O)N1C/C(=C/c2ccc(OC)cc2)C(=O)/C(=C/c2ccc(OC)cc2)C1`, for which the growth in the test with NCI-H23 lung was 46.3%; in the test with NCI-H226 lung it was 23.8%; in the test with NCI-H322M lung, 71.1%; in the test on HOP-62 NSCLC, 29.5%; in the test on NCI-H460 lung, 42%; in the test with NCI-H522 lung it was 39%. In addition, the growth in the test on A549/ATCC NSCLC was 21.4%; in the test with 786-0 renal, -2.34% (active); with COLO 205 colon it was 24.5%; in the test with DU-145 prostate it was 17.7%; in the test on K-562 leukemia, -2.17% (active); in the test with MALME-3M melanoma, 34.2%. For the same compound, the growth was 30.6% in the test with MDA-MB-231 breast; -44.4% (active) with RXF 393 renal; 38.2% in the test with SF-268 CNS; 24.5% with SF-295 CNS; 39.4% with SF-539 CNS; 42.9% with UACC-257 melanoma. Moreover, the growth in the test on M14 melanoma was -40.8% (active); in the test with HCT-15 colon, 3.06% (active).

Consider `COc1cc2cc3c(nc2cc1OC)CCN3Cc1ccc(NC(=O)Nc2ccc(F)cc2F)cc1`, for which the growth in the test on NCI-H23 lung was 71.5%; in the test with NCI-H226 lung it was 79.4%; in the test with NCI-H322M lung it was 84.8%; in the test with HOP-62 NSCLC it was 105%; with NCI-H460 lung, 97.6%; in the test on NCI-H522 lung it was 63%. Further, the growth in the test on A549/ATCC NSCLC was 69.4%; in the test on 786-0 renal it was 70.4%; in the test with COLO 205 colon, 90.9%; in the test on DU-145 prostate it was 91.2%; with K-562 leukemia, 61.5%; in the test with MALME-3M melanoma it was 93.2%. The growth was 89% in the test with MDA-MB-231 breast; 88.6% in the test on RXF 393 renal; 94.9% in the test with SF-268 CNS; 76.9% with SF-295 CNS; 97.8% in the test on SF-539 CNS; 77.3% in the test on UACC-257 melanoma. The growth in the test on M14 melanoma is 81.8%; with HCT-15 colon, 78.8%.
